# Screening data: PubChem BioAssay, National Center for Advancing Translational Sciences (NCATS)
# HCV inh: qHTS Assay for Inhibitors of Hepatitis C Virus (HCV); AID 651820, 2012; Huh7.5.1 HCVcc-Cre infection, luciferase reporter, 44 h; Potency, µM (series often up to 41.8 µM), most hits filed as inhibitors; 3.4% of 340,000 active
#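 HCVcc-Cre virus at an moi near 0.5 was added right after compound to cells cultured 4 h from seeding (1,000 cells/well). Luciferase activity was determined 44 h later, 15 min after substrate addition at RT.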
# Pf growth 96h: Primary qHTS for delayed death inhibitors of the malarial parasite plastid, 96 hour incubation; P. falciparum luciferase reporter growth, 96 h; Potency, µM (highest dose often 28.7 µM), hits mostly inhibitors; 6.9% of 320,000 active
#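 Infected RBCs, 2% Hct / 0.05% parasitemia final; luciferase-reporter P. falciparum; cpd 96 h, 37 C, 5% CO2; luciferase detection reagent; luminescence.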
# Pf growth 48h: Primary qHTS for delayed death inhibitors of the malarial parasite plastid, 48 hour incubation. Potency, µM (series often up to 28.7 µM), most hits filed as inhibitors. P. falciparum luciferase growth in erythrocytes, 48 h. 5.9% of 310,000 active. AID 504832, 2011
#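 Luciferase-expressing P. falciparum in infected erythrocytes (2% hematocrit, 0.1% parasitemia final) in RPMI 1640/0.5% Albumax were exposed to compound for 48 hours at 37 C, 5% CO2; growth read as luminescence.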
# CHX counter: Cycloheximide Counterscreen for Small Molecule Inhibitors of Shiga Toxin. max response, %. cell reporter, cycloheximide protein synthesis inhibition counterscreen. 12% of 300,000 active; in the data active = max response mostly above about 13%, no sharp cut-off; inactive = mostly below about 14%; note: read at 38.3 µM for the half of the compounds with a filed dose
# Shiga toxin inh: A qHTS for Small Molecule Inhibitors of Shiga Toxin. Vero cells, Shiga toxin protein synthesis inhibition reporter. inhibition, % at 38.7 µM. 9.2% of 290,000 active. AID 2315, 2010; in the data active = inhibition mostly above about 28%, no sharp cut-off; inactive = mostly below about 43%
# HCMV antiviral: qHTS Assay for inhibitors of the human cytomegalovirus (HCMV) | HFF cells, HCMV-luciferase reporter, 72 h; hits give low values | activity change, negative = inhibition, % at 57.5 µM | 4.5% of 410,000 active; in the data active = activity change below about -60%; inconclusive = no clear call, values can overlap the other calls; inactive = above about -39%
#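 Inhibition of viral replication was scored as loss of reporter luminescence in HFFs infected with HCMV-luciferase (MOI 1 PFU/cell) for 72 h; compounds tested at 2 doses, normalized to buffer and Salinomycin controls.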
# A number is an active result; - = inactive; ? = inconclusive; . = not tested or not shown; [ ] = dose if it differs, or a comment. A selection: hits, their analogues and other compounds. The true share with any hit is near 21%. Unless noted, calls come from the whole dose curve; as a rule, active = well fitted inhibition curve with a large enough effect; inconclusive = small, poorly fitted or top-dose-only effect, or another doubt; inactive = no such curve, though single readings can be large or run the other way.
SMILES,HCV inh,Pf growth 96h,Pf growth 48h,CHX counter,Shiga toxin inh,HCMV antiviral
O=C(Cc1ccc(Br)cc1)NC1CCCc2ccccc21 (centres undefined),-,-,-,-,-,-
O=C1NC(Cc2ccccc2)c2nc3ccc(F)cc3c(=O)n2-c2ncccc21 (centres undefined),.,.,.,.,.,-
COc1ccc(CCNC(=O)c2ccc(CS(=O)Cc3ccc(Cl)cc3)o2)cc1OC (centres undefined),?,?,-,-,-,-
COc1ccc(CCN2C(=O)c3ccccc3NC2c2cc(Cl)c(O)c(OC)c2)cc1 (centres undefined),-,5.2µM,?,-,-,-
Cc1cccc(C)c1-n1c(=O)c2nc3ccccc3nc2c2ccccc21,.,.,.,.,.,-95.8
O=C(Cc1ccccc1[N+](=O)[O-])NCc1ccc(Cl)cc1,-,-,-,33.4,-,-
COc1cc(/C=C2\SC(=S)N(N(C)c3ccccc3)C2=O)ccc1O,-,-,?,-,-,-101
CC1CCCN(CCOc2cccc(Oc3ccccc3)c2)C1 (centres undefined),-,-,?,-,.,-
CCC(=O)N1CCc2cc(S(=O)(=O)N3CCc4ccccc43)ccc21,-,?,-,-,-,-
CC(=O)OC(C)(C)/C=C/C(=O)[C@](C)(O)C1[C@H](O)C[C@@]2(C)C3CC=C4C(C=C(O[C@@H]5O[C@H](CO)[C@@H](O)[C@H](O)[C@H]5O)C(=O)C4(C)C)[C@]3(C)C(=O)C[C@]12C (some centres undefined),-[8.37 µM],.,.,.,.,-86
Cc1ccc(-c2cnc(C3CC3)o2)cc1S(=O)(=O)Nc1ccc(F)cc1Cl,.,.,.,.,.,-
CCOCCCNC(=O)Cc1ccc(-n2c(CC)nc3cccnc32)cc1,-,?,-,-,-,-
CCOC(=O)C1(Cc2ccc(OC)cc2)CCN(C(=O)CCn2cccn2)CC1,-,-,-,30.2,-,-
COc1ccc(OC)c2sc(NC(=O)C3=COCCO3)nc12,11µM,-,.,-,-,-
COc1ccc(CC(=O)NCc2ccc3c(c2)CCN3C(=O)c2ccc(Cl)cc2)cc1OC,.,.,.,.,.,-67
Cc1ccccc1OCCN1C(=O)c2ccccc2C1=O,-,-,-,46.9,153.8,-
CCOC(=O)c1cnc2c3c(noc13)CCC2,.,.,.,.,.,-101
CC1CCCCN1C(=O)CSCC(=O)Nc1nc(-c2cccs2)cs1 (centres undefined),-,?,-,24,37,-
OCC[C@H]1C[C@H](O)[C@@H](O)[C@]2(CCCc3ccccc3O2)O1,-,-,-,.,.,-
O=S(=O)(NC1CCCCC1N1CCN(c2ccc(F)cc2)CC1)c1ccc(Cl)cc1 (centres undefined),-,?,13µM,-,-,.
Cc1cc(C)cc(-n2c(SCC(=O)Nc3nnc(C)s3)nc3c([nH]c4ccccc43)c2=O)c1,.,.,.,.,.,-
CN1CCCN(Cc2nc(-c3ccc(Cl)cc3)no2)CC1,?,?,-,29,-,-
COc1cccc2cc(C(=O)NCCc3c(C)[nH]c4ccc(F)cc34)c(=O)oc12,.,.,.,.,.,-
O=C(O)c1cccc(N2C(=O)c3cccc4cccc(c34)C2=O)c1,-,-,-,-,-,-
COc1ccc(/C=C2\SC(=O)N(CC(=O)NCCCn3ccnc3)C2=O)cc1,-,-,-,64.6,18.9,-
SMILES,HCV inh,Pf growth 96h,Pf growth 48h,CHX counter,Shiga toxin inh,HCMV antiviral
O=C(CN1CCOCC1)Nc1nc(-c2ccccc2Cl)cs1,-,-,-,-,-,-
CCCCNC(=O)C1CC(c2cccc([N+](=O)[O-])c2)=NO1 (centres undefined),-,-,-,25.3,83.1,-
Cc1cccc(-c2noc(CN(C(=O)c3c(-c4ccccc4Cl)noc3C)C(C)C)n2)c1,10µM,?,.,-,-,-
CCCc1cc(C(N)=O)c(NC(=O)c2ccoc2C)s1,7.08µM,.,-,-,-,-
CCC(=O)NCC(c1cccs1)S(=O)(=O)c1ccc(C)cc1 (centres undefined),-,?,-,-,-,-
CN1/C(=C\C(=O)c2cccs2)C(C)(C)c2ccccc21,-,-,9.3µM,25,-,-
CC(C)N(C(=O)CSc1nnnn1-c1ccc2c(c1)OCO2)C(C)C,-,?,-,-,-,-
CC(C)=CCN1CCN(Cc2cn[nH]c2C2CCCCC2)CC1CCO (centres undefined),-,?,-,-,-,-
CCCC(=O)Nc1nnc(S(=O)(=O)N(C)Cc2ccco2)s1,-,-,-,-,-,.
CN1CCN(C(=O)C(=O)c2cn(CC(=O)N3CCCCCC3)c3ccccc23)CC1,.,.,.,.,.,-
C/C(=N/NC(=O)CNC(=O)Cc1ccccc1)c1ccc(Cl)cc1,-,-,-,-,-,-
Nc1nonc1-c1nc2ccccc2n1CC(=O)Nc1ccccc1,?,-,-,-,-,-
N#CCSc1nnc(COc2cccc3ccccc23)n1-c1ccccc1,?,-,?,-,-,-
CCOc1ccc(Br)cc1CC(=O)O,-,.,.,.,.,-
COc1ccc(CNC(=O)C[C@H]2C(=O)N(C3CCCCC3)C[C@@H]2Cc2ccccc2)cc1,-,11.7µM,-,-,-,-
COc1ccc2c(CC(=O)NCCN3C(=O)S/C(=C\c4cccnc4)C3=O)coc2c1,-,?,?,-,-,-
COc1ccc(Cl)cc1C(=O)NC(C)C,-,-,-,-,-,-
Cc1oc2ncn(C)c(=O)c2c1C(=O)NCCCN(Cc1ccccc1)C(C)C,.,.,.,.,.,-
O=C(CCc1nnc(CCCCc2ccccc2)o1)N1CCCCC1CCO (centres undefined),-,-,-,-,-,-
COc1cccc(NC(=O)CCc2nnc3ccc(N4CCN(c5cccc(OC)c5)CC4)nn23)c1,-,?,?,-,-,.
Cc1ccc(-c2cc(C(F)F)n3ncc(C(=O)Nc4c(C)nn(Cc5ccccc5Cl)c4C)c3n2)cc1,?,?,?,-,-,-95
Cc1ccc(N(CC(=O)Nc2ccc(-c3nc4ccc(C)cc4s3)cc2)S(C)(=O)=O)cc1,-,-,-,58,117,-
Cc1ccc(S(=O)(=O)N2CCC(NC(=O)c3cccnc3)CC2)cc1Cl,-,?,?,-,-,-
Cc1ccc(OCC(=O)Nc2ccc3c(c2)ncn3C)cc1,-,.,.,.,.,-
COc1ccc(-c2csc(Nc3ccc(S(=O)(=O)Nc4cc(OC)nc(OC)n4)cc3)n2)cc1,-,15µM,-,-,-,-
O=C(NC1=NCCS1)c1ccc(Cl)c(S(=O)(=O)N2CCOCC2)c1,-,-[5.75 µM],?,-,-,-
